Consider 5 compounds from PubChem BioAssay.

The structures appear in SMILES notation. Calls of active or inactive are those of the source.

A short description of assay [1]: small molecules captured by biotinylated probe aFSTL3 – biochemical, small-molecule microarray, fluorescence 635/667, stem cell growth factor project, primary screen (AID 1064).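 Note: measures binding of the biotinylated anti-FSTL3 antibody to printed compounds.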 The conditions noted are these: higher = more signal.
Assay [2] in a line: binders from COS7 lysate, DM2A8 probe, primary screen, torsin A project, cell lysate, small-molecule microarray, fluorescence 635/667 (AID 1065). The conditions noted are these: higher = more signal, COS7 lysate expressing mutant human TOR1A.
A short description of assay [3]: small molecules captured by biotinylated probe aFGF2 – biochemical, small-molecule microarray, fluorescence 635/667, stem cell growth factor project, primary screen (AID 1067).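 Note: measures binding of biotinylated aFGF2 protein to printed compounds on slides; z-score merges feature fluorescence and signal-to-noise across triplicate slides.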 The conditions noted are these: higher = more signal.
The nature of assay [4]: small molecules captured by biotinylated probe aFGF10 – biochemical, small-molecule microarray, fluorescence 635/667, stem cell growth factor project, primary screen (AID 1071).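 Note: score merges 667 nm spot intensity and signal to noise from triplicate slides.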 The conditions noted are these: higher = more signal.
For assay [5], the target named is Neurogenic locus notch homolog protein 2 (Homo sapiens) (UniProt Q04721). The experiment in a line: small molecules binding Notch2 protein – biochemical, small-molecule microarray, 635 nm fluorescence, stem cell growth factors, primary screen (AID 1073). The conditions noted are these: higher = more signal.
For assay [6], the target named is Pro-neuregulin-1, membrane-bound isoform (Homo sapiens) (UniProt Q02297). The experiment in a line: small molecules binding neuregulin-1 protein – biochemical, small-molecule microarray, fluorescence 635/667, psychiatric disease protein project, primary screen (AID 1075).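 Note: score combines 667 nm spot fluorescence with signal to noise.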 The conditions noted are these: NRG1 binding, 635 nm fluorescence, higher = more signal.
Sequence of Pro-neuregulin-1, membrane-bound isoform (Homo sapiens) (Q02297 whole entry, looked up, the tested form may be a part, canonical isoform): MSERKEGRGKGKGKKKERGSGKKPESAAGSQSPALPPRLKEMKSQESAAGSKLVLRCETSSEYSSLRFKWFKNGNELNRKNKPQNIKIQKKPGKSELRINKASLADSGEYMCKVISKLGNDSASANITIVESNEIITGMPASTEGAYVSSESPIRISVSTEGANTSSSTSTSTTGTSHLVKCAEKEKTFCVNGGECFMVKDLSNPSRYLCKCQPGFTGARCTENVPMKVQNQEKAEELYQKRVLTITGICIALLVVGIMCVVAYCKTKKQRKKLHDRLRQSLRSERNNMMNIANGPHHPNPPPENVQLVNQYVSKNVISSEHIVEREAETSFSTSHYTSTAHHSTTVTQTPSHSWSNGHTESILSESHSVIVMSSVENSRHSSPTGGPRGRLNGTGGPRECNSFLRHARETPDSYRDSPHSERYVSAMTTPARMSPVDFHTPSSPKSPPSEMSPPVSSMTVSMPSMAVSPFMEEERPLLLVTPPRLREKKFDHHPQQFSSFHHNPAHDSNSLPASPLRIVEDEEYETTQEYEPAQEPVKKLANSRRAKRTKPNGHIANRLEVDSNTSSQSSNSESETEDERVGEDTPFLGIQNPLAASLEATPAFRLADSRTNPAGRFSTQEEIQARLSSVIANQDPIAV
Assay [7] concerns Neuregulin-1 EGF-like domain. In words: small molecules binding NRG1 EGF domain – biochemical, small-molecule microarray, 635 nm fluorescence, primary screen (AID 1081).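 Note: binding of the protein to compounds printed on small-molecule microarray slides.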 The conditions noted are these: higher = more signal.
Assay [8] can be described thus: FRG1 expression reporter modulators in myotubes – cell-based, C2C12 myotubes, firefly/Renilla luciferase, luminescence, FRG1 inhibition for FSHD, primary screen (AID 1084). The conditions noted are these: FRG1 promoter luciferase, higher = more signal, called active from +8 up or from −8 down.
Assay [9] can be described thus: small molecules captured by biotinylated probe aFST – biochemical, small-molecule microarray, fluorescence 635/667, stem cell growth factor project, primary screen (AID 1086).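 Note: score merges 667 nm fluorescence with signal-to-noise of each printed compound spot.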 The conditions noted are these: higher = more signal.
The nature of assay [10]: binders of probe aHhip on microarray, primary screen, stem cell growth factor project, biochemical, small-molecule microarray, fluorescence 635/667 (AID 1087).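 Note: score merges spot fluorescence at 667nm with spot signal to noise ratio.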 The conditions noted are these: higher = more signal.
Assay [11] has as its system PRMT1 (protein arginine N-methyltransferase 1). In words: small molecules binding arginine methyltransferase PRMT1 – biochemical, small-molecule microarray, 635 nm fluorescence, primary screen (AID 1088).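 Note: binding of Prmt1 protein to compounds spotted on small-molecule microarray slides.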 The conditions noted are these: higher = more signal.
Assay [12] can be described thus: growth effects on S. cerevisiae YJM789 – YJM789 clinical isolate, OD600, 24 h, basal, primary screen (AID 1089).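 Note: growth of clinical yeast isolate S. cerevisiae YJM 789 seeded 1000 cells per well; test concentration not given here.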 The conditions noted are these: higher = more signal, called active from +8 up or from −8 down.
Assay [13] in a line: S. pombe growth modifiers, basal conditions – strain 972, OD600, 24 h, no modulator, primary screen (AID 1090).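 Note: basal condition with compound alone and no growth modifier present; test concentration not given here.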 The conditions noted are these: S. pombe 972 growth, higher = more signal, called active from +8 up or from −8 down.
Assay [14] is described as follows: budding yeast growth modifiers under rapamycin – strain BY4716, OD600, 96 h, primary screen (AID 1091). Note: test concentration not given here. The conditions noted are these: S. cerevisiae BY4716 + rapamycin, higher = more signal, called active from +8 up or from −8 down.
The target in assay [15] is Torsin-1A-interacting protein 2 (Homo sapiens) (UniProt Q8NFQ8). In words: small molecules binding lysate-expressed LULL1 – cell lysate, human LULL1 lysate, 635/667 nm fluorescence, primary screen (AID 1092).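 Note: probe is lysate of COS7 cells overexpressing human LULL1; score merges per-feature 667 nm fluorescence with signal-to-noise.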 The conditions noted are these: small-molecule microarray, hLULL1 lysate binding, 635 nm fluorescence; higher = more signal.
Sequence of Torsin-1A-interacting protein 2 (Homo sapiens) (Q8NFQ8 whole entry, looked up): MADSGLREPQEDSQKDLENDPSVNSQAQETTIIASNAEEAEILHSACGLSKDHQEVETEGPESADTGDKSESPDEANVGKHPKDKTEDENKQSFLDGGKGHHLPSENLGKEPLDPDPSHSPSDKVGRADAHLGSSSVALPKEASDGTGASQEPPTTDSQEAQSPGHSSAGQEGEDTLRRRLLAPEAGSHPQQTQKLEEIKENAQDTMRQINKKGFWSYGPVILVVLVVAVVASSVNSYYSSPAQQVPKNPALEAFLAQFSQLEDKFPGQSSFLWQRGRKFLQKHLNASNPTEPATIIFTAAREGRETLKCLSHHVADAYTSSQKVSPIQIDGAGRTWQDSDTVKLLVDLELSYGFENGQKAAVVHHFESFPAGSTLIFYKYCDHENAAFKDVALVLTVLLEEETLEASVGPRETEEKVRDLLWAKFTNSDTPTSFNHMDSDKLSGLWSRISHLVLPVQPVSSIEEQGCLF
The nature of assay [16]: optical density change of DRC41 E. coli – strain DRC41, OD650, 24 h, E. coli filamentation project, primary screen (AID 1093).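 Note: MC1000 strain lacking acrAB efflux and sulA so SOS filamentation is blocked; test concentration not given here.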 The conditions noted are these: E. coli DRC41 growth, higher = more signal, called active from +8 up or from −8 down.
Assay [17] is described as follows: probe aLefty2 binding to arrayed compounds – biochemical, biotinylated probe, 635/667 nm fluorescence, primary screen (AID 1094).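 Note: score merges spot fluorescence near 667 nm with spot signal-to-noise ratio.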 The conditions noted are these: small-molecule microarray, higher = more signal.
For assay [18], the system named is Noggin (protein binding on small-molecule microarray). In words: small molecules binding Noggin protein – biochemical, 635/667 nm fluorescence, primary screen (AID 1095).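 Note: score merges 667 nm feature fluorescence with signal to noise over triplicate slides.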 The conditions noted are these: 635 nm fluorescence, higher = more signal.
The target in assay [19] is Neurogenic locus notch homolog protein 3 (Homo sapiens) (UniProt Q9UM47). In words: small molecules binding NOTCH3 protein – biochemical, 635/667 nm fluorescence, primary screen (AID 1096). The conditions noted are these: small-molecule microarray, 635 nm fluorescence, higher = more signal.
Sequence of Neurogenic locus notch homolog protein 3 (Homo sapiens) (Q9UM47 whole entry, looked up): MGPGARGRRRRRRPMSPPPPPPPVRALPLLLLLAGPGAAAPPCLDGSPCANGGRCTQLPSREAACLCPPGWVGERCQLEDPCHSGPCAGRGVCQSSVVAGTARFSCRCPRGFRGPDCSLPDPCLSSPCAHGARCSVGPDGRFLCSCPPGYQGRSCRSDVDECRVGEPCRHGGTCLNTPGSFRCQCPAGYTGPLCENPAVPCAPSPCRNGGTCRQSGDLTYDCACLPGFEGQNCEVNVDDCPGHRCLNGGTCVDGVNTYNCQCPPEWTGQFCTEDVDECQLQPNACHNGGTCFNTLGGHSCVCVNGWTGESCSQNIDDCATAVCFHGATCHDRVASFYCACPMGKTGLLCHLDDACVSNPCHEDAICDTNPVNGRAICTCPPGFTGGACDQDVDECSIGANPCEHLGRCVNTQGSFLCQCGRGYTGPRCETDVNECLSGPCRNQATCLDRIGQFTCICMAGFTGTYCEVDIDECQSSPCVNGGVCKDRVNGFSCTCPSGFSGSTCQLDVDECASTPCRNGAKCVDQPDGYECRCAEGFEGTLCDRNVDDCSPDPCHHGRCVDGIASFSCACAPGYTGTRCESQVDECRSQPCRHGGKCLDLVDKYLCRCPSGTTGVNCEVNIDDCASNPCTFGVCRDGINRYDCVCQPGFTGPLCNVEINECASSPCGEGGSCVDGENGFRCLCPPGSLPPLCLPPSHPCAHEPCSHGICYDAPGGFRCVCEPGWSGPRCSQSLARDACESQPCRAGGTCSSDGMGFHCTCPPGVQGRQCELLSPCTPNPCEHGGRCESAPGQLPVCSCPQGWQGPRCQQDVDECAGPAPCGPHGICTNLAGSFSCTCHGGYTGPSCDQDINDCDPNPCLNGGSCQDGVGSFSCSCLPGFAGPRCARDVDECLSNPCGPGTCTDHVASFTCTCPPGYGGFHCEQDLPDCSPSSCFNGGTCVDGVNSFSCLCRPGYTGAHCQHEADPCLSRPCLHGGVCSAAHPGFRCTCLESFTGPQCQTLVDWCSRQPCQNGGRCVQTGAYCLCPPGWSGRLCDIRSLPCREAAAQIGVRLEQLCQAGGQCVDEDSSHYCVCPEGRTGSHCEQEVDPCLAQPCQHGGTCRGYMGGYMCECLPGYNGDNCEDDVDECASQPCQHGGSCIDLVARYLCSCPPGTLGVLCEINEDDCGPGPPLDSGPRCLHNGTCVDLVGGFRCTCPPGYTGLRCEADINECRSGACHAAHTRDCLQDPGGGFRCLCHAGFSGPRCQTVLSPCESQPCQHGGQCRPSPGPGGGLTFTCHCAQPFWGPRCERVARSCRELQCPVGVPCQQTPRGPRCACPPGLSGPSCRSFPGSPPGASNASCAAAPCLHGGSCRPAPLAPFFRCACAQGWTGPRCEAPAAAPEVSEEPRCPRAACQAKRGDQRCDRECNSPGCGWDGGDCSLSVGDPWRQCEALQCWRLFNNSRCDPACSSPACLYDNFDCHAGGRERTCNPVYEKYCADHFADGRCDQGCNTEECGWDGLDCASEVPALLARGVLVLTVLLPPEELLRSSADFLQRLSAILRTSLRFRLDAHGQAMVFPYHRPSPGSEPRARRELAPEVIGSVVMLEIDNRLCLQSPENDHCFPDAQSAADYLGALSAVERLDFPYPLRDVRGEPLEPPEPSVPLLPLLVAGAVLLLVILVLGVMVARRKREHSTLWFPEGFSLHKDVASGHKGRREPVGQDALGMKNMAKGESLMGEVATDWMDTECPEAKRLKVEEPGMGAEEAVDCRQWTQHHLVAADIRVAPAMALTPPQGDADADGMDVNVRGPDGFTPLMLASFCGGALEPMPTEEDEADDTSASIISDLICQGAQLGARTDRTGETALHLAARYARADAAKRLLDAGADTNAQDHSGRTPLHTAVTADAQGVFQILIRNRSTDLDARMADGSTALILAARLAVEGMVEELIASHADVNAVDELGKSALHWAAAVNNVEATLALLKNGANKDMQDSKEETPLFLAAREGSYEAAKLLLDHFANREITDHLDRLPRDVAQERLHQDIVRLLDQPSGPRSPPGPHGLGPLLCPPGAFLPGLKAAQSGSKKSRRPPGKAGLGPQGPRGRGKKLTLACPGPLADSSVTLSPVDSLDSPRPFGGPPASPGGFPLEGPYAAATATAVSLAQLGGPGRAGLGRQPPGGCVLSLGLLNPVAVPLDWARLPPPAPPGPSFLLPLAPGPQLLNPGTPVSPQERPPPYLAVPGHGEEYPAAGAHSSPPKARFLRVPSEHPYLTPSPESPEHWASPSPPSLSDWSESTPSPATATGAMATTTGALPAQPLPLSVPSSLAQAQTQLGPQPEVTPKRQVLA
A short description of assay [20]: probe aEGFR binding to arrayed compounds – biochemical, biotinylated probe, 635/667 nm fluorescence, primary screen (AID 1097).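 Note: probe is a biotinylated anti-EGFR antibody binding compounds printed on slides; score combines fluorescence near 667 nm and signal to noise of each spot.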 The conditions noted are these: small-molecule microarray, higher = more signal.

`C=C(/C(=C/C[C@H](OC(=O)c1ccncc1)c1ccc(OCCO)cc1)c1cc(C(=O)OC)ccc1OC)C(C)C`: the composite z-score in assay [1] was -0.0836; in assay [2] it was 0.362; in assay [3], -0.134; in assay [4], 0.607; in [5], -0.478; in assay [6], 0.892. The composite z-score in [7] was 0.781; in assay [9], 0.87; in [10], -0.0994; in assay [11], 1.03; in assay [15] it was 1.73; in assay [17] it was -0.072. Further, the composite z-score worked out at 0.609 in assay [18], 0.381 in assay [19] and 0.122 in assay [20]. In addition, the z-score is 6.19 (inactive) in [8]; 0.236 (inactive) in assay [12]; -1.26 (inactive) in assay [13]; -0.359 (inactive) in assay [14]; 1.09 (inactive) in assay [16].
Take `O=C(NC1CC1)[C@@H]1c2ccccc2C(=O)N(C2Cc3ccccc3C2)[C@H]1c1ccc(CO)cc1`: the composite z-score was -0.549 in assay [1]; 0.847 in [2]; -0.0618 in [3]; 0.139 in assay [4]; 1.01 in [5]; 0.639 in assay [6]. In addition, the composite z-score in [7] was 0.807; in assay [9], 0.325; in [10], 1.38; in [11], 1.44; in assay [15], 3.1; in assay [17], -0.0441. Also, the composite z-score in [18] was 0.976; in [19], 0.722; in [20] it was -0.16. In addition, the z-score in assay [8] was -0.838 (inactive); in assay [12], -0.0411 (inactive); in assay [13] it was 0.682 (inactive); in [14], -0.514 (inactive); in assay [16], 0.628 (inactive).
On to `C[C@H]1C2[C@H](Cc3ccccc3)NC(=O)[C@]23C(=O)NCC(=O)N2CCC[C@H]2C(=O)NC/C=C/CCC/C=C/C3[C@@H]2O[C@]12C` (stereo not given in full), for which the composite z-score in assay [1] is -0.106; in [2], -0.511; in assay [3], -0.191; in assay [4], -0.261; in assay [5], -0.754; in assay [6] it was -0.0754. Besides, the composite z-score in [7] was -0.125; in [9], -0.653; in assay [10], -0.249; in assay [11], -1.33; in assay [15], -1.02; in assay [17], -0.18. Also, the values for the composite z-score in [18], in assay [19] and in assay [20] were -0.627, -0.508 and -0.278, respectively. Moreover, the z-score is -0.111 (inactive) in [8]; 0.291 (inactive) in [12]; -0.0836 (inactive) in assay [13]; -0.0152 (inactive) in assay [14]; 1.51 (inactive) in assay [16].
For `COCCCNC(=O)[C@]1(Cc2ccccc2)N=C(c2ccc(OCCCO)cc2)O[C@@H]1c1ccccc1CN=[N+]=[N-]`, the composite z-score was found to be 0.134 in assay [1]; 0.719 in assay [2]; 0.0584 in assay [3]; 1.03 in assay [4]; 1.49 in [5]; 1.87 in assay [6]. Moreover, the composite z-score is 0.837 in assay [7]; 0.88 in assay [9]; -0.156 in assay [10]; 1.55 in assay [11]; 3.59 in assay [15]; 0.195 in assay [17]. Besides, the composite z-score was 0.53 in assay [18], 1.08 in assay [19] and 0.0326 in assay [20]. For the same compound, the z-score in assay [8] was -2.22 (inactive); in assay [12], -2.05 (inactive); in assay [13], 1.05 (inactive); in assay [14] it was 0.842 (inactive); in assay [16], 1.03 (inactive).
In the case of `COc1ccc([Si](C)(C)[C@@H]2[C@@H](CC(=O)N3Cc4ccccc4C[C@H]3CO)O[C@]3(C(=O)N(Cc4cccc(N5CCC5=O)c4)c4ccccc43)[C@H]2C)cc1`, the composite z-score was -0.0762 in assay [1]; 0.3 in assay [2]; -0.07 in [3]; 0.507 in [4]; 0.596 in assay [5]; 0.592 in [6]. For the same compound, the composite z-score in assay [7] is 1.22; in assay [9], 0.113; in [10] it was 0.35; in assay [11] it was 1.55; in assay [15], 1.95; in assay [17], -0.0963. Further, the values for the composite z-score in [18], in assay [19] and in assay [20] were 0.954, 0.87 and 0.0227, respectively. The z-score in assay [8] is -1.07 (inactive); in assay [12] it was 0.0342 (inactive); in [13] it was 0.589 (inactive); in [14] it was 1.59 (inactive); in assay [16], -0.509 (inactive).
